Most compounds without a hit are left out; they make up all but 4.8% or so of the library.
ssDAF-12 act = S. stercoralis DAF-12 nuclear receptor activators, primary screen, cell-based, luminescence, HEK293, GRIP1 co-expression, lit1-tk-luc; HEK293 ssDAF-12/GRIP1 lit1-tk-luc reporter; % of 3 µM dafachronic acid response; activation, % at 6.8 µM; 370,000 tested, 1% active; AID 652126, 2013;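 active = activation above the mean over all tested compounds plus 3 SD, cut at about 0.9% in these data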
DAX1 inh-1 = DAX1 (NR0B1) inhibitors, primary screen, cell-based, HEK293, Gal4-DAX1, luciferase luminescence | HEK293 Gal4-DAX1 luciferase reporter | 340,000 tested, 0.99% active | inhibition, % at 6.75 µM | AID 504766, 2011;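 active = inhibition above the mean over all tested compounds plus 3 SD, cut at about 4.2% in these data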;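 note: inhibition shows as a rise in luminescence from relieved DAX1 repression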
Target sequence (P51843 207-470 limits assumed): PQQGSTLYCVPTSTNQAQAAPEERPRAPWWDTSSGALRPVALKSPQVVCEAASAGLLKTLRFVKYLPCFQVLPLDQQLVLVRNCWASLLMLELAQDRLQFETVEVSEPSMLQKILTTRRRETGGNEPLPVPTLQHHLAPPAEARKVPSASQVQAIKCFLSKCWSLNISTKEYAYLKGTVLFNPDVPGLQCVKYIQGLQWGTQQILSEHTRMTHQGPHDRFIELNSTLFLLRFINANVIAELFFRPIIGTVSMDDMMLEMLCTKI
hgDAF-12 ag = H. glycines DAF-12 receptor agonists, primary screen, cell-based, luminescence, HEK293, GAL4 fusion, UAS-luciferase; Nuclear hormone receptor DAF-12 (Heterodera glycines), GAL4 fusion; HEK293 GAL4-hgDAF12 UAS-luciferase reporter, agonist luminescence; normalized to butyrate control; 370,000 tested, 1.8% active; activation, % at 6.8 µM;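 active = activation above a cutoff set at the mean of all screened compounds plus 3 SD, cut at about 10% in these data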
SMARCA2 activ = SMARCA2 (BRM) function activators, primary screen, cell-based, luminescence, high throughput | 370,000 tested, 1% active | MG213 cells, MMTV-luciferase reporter, dexamethasone, overnight | activation, % at 9.1 µM; in the data active = activation above about 7.8%
DAX1 inh-2 = DAX1 (NR0B1) inhibitors on StAR promoter, primary screen, cell-based, luminescence, SF-1 (NR5A1), full-length DAX-1 | AID 652010, 2013 | 370,000 tested, 1.1% active | inhibition, % at 6.8 µM | HEK293T StAR-luciferase reporter, SF-1/DAX-1 repression relief;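 active = inhibition above the mean over all tested compounds plus 3 SD, cut at about 3.6% in these data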;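 note: higher inhibition means more luminescence from relief of DAX-1 repression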
hcDAF-12 act = H. contortus DAF-12 nuclear receptor activators, primary screen, cell-based, luminescence, HEK293, lit1-tk-luc reporter; HEK293 hcDAF-12 lit1-tk-luc reporter; 0% DMSO, 100% Δ7-dafachronic acid; activation, % at 6.8 µM; 370,000 tested, 1.4% active;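 active = activation above the mean of all tested compounds plus 3 SD, cut at about 5.5% in these data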
A number is an active result; n = inactive; x = no result shown.

SMILES	ssDAF-12 act	DAX1 inh-1	hgDAF-12 ag	SMARCA2 activ	DAX1 inh-2	hcDAF-12 act
Cc1ccc(OCc2nc(-c3ccccc3)no2)c(C)c1	n	n	n	n	n	n
O=C(COC(=O)c1cccc(C(=O)OCC(=O)c2ccc(Br)cc2)n1)c1ccc(Br)cc1	n	n	n	n	n	n
CC(C)[C@H](NC(=O)c1ccc(Cl)c([N+](=O)[O-])c1)C(=O)NCc1ccc(F)cc1	n	4.6	n	n	n	n
O=C(Nc1nnc(-c2ccccc2Cl)o1)c1ccco1	n	n	n	n	n	n
COc1cc(SC)ccc1C(=O)Nc1ccc(S(=O)(=O)N2CCCC2)cc1	n	n	n	n	n	n
COc1cc(Cl)cc(C(c2c(C(=O)O)[nH]c3ccccc23)c2c(C(=O)O)[nH]c3ccccc23)c1O	n	n	n	n	n	5.7
c1ccc(CCSc2nnc(-c3cccnc3)n2Cc2ccccc2)cc1	n	x	n	n	n	n
COC(=O)[C@]12C[C@H](CC(=O)N3CCN(C(=O)c4ccco4)CC3)C(=O)N(CCc3ccc(OC)c(OC)c3)C1=C[C@H](C(C)(C)C)O[C@@H]2C	n	x	n	n	n	n
Cc1ccc(S(=O)(=O)N2CCOCC2)cc1C(=O)OCC(=O)NC1CCCCC1	n	n	n	n	n	n
Cc1ccc(NCc2ccc(O)c3ncccc23)cc1	n	n	n	n	n	n
Cc1ccc(-n2c(CSc3nc(C)cc(C)n3)nnc2SCC(=O)NCc2ccco2)cc1	0.9	n	n	n	n	5.6
CCC1CCCCN1C(=O)c1ccc(OC2CCN(Cc3ccccn3)CC2)cc1 (stereo not given)	n	n	11.2	n	n	n
Cc1cccc(C)c1OCC(=O)Nc1cccc(C(=O)O)c1	n	n	n	7.9	3.8	n
CCOC(=O)c1cnc(SCC#N)nc1N	n	6.9	n	n	n	n
COc1ccc(-c2nc(=S)c3ccc4ccccc4c3[nH]2)cc1	1.0	n	n	n	n	6.4
Cc1ccc(CONC(=O)c2cccc([N+](=O)[O-])c2)cc1	n	4.7	n	n	n	n
CC(C)(C)n1ncc2c(=O)n(CC(=O)c3ccc(Cl)cc3)cnc21	n	n	11.6	n	n	n
C[C@@H]1COc2cc(NCCCN3CCOCC3)ccc2S(=O)(=O)N1	n	x	n	n	n	n
Cc1cccc(C)c1NC(=O)C1CCN(c2ncccn2)CC1	n	x	n	n	n	n
CC(Oc1ccccc1)c1nnc(N)s1 (stereo not given)	n	n	n	n	n	n
COc1cccc(CNC2CCC23CCC(C)CC3)c1 (stereo not given)	n	x	n	x	x	n
C[C@@H]1CCN(C2CC2)S(=O)(=O)c2ccc(N3CC[C@H](O)C3)cc2O1	n	x	n	n	n	n
CCOC(=O)C(=O)N=Nc1c(O)n(C)c2ccccc12	n	n	n	n	n	n
CCOC(=O)[C@@]12CCCC3=C1N(CCC3)C(=O)[C@H]2CC(=O)N1CCCC1	n	x	n	n	n	n
NNc1nc(-c2ccccc2)cs1	n	n	n	n	n	6.0
SMILES	ssDAF-12 act	DAX1 inh-1	hgDAF-12 ag	SMARCA2 activ	DAX1 inh-2	hcDAF-12 act
CCOC(=O)CC(=O)CSc1nc2cc(C)ccc2cc1C	n	n	n	n	n	6.4
CCN(C)c1nc(C)nc2c1nnn2Cc1ccccc1	n	x	n	n	n	n
Nc1c(-c2ccc(Cl)cc2)cnn1-c1ccccc1	n	n	n	n	n	n
COC(=O)C1CN(Cc2cn(Cc3ccc(F)cc3)nn2)CCS(=O)(=O)N1Cc1ccc(C)cc1 (stereo not given)	n	x	n	n	n	n
O=C(CSc1nnc(SCc2ccccc2Cl)s1)N/N=C/c1c[nH]c2ccccc12	n	n	n	n	n	6.4
CCCN(CCC)CCNC(=O)c1cc2c(=O)n(C)c3ccccc3c2n1C	n	5.7	n	n	n	n
CCCc1cc(=O)n2[nH]c(-c3ccc(C)cc3)cc2n1	n	n	n	n	4.0	n
CC(C(=O)NCc1ccc2c(c1)OCO2)c1ccc([N+](=O)[O-])cc1 (stereo not given)	n	n	n	n	n	n
COc1ccc(C(=O)/C=C/c2cn(CC(O)CN3CCN(C)CC3)c3ccccc23)cc1OC (stereo not given)	n	5.0	n	n	n	n
CCOc1ccc(S(=O)(=O)Nc2cc(SCC(=O)O)c(O)c3ccccc23)cc1	1.5	n	n	n	n	n
COC(=O)[C@]12C[C@H](CC(=O)NCc3cccc(C(F)(F)F)c3)C(=O)N(Cc3cccc4ccccc34)C1=C[C@H](COCc1ccccc1)O[C@@H]2C	n	x	n	n	n	n
CCOC(=O)NC[C@@]1(C(=O)OC)CC(=O)N(C)[C@@H]1c1ccccc1	n	x	n	n	n	n
CC1(C)C2CCC1(C(=O)O)c1nc3ccccc3nc12 (stereo not given)	n	4.8	n	n	n	n
CCOC(=O)c1cccc(C(=O)OCC)n1	n	n	n	n	n	n
COc1ccc(S[C@]2(C(=O)N3CCN(C(C)=O)CC3)CC(=O)N(S(=O)(=O)c3ccc(F)cc3)[C@@H]2c2ccc(OC)cc2)cc1	n	x	n	n	n	n
O=C(CSC(=S)N1CCOCC1)Nc1nc(-c2ccccc2)c(-c2ccccc2)o1	n	5.6	n	n	n	n
COc1cccc(NC(=O)COc2ccccc2)c1	n	n	n	7.8	n	n
NC(=O)CCN1CCCCC1	n	4.5	n	n	n	n
Cn1cnnc1SCC(=O)NC(=O)NCc1ccccc1	n	n	n	n	n	n
O=C(N/N=C1\CCCc2oc(C(=O)O)cc21)c1ccccc1	1.7	n	11	n	n	n
C=CCN1[C@@H](CC(C)C)COc2cccc(N3CCSCC3)c2S1(=O)=O	n	x	n	n	n	n
NC(=O)C1(N2CCCCC2)CCN(S(=O)(=O)c2ccc(Cl)s2)CC1	n	n	n	n	n	n
COC(=O)[C@H](Cc1ccccc1)N1C[C@@H](N2CCC[C@H]2C)CS1(=O)=O	n	x	n	n	n	n
CCc1ccc(S(=O)(=O)Nc2cc(SCC(=O)O)c(O)c3ccccc23)cc1	n	n	n	n	n	n
Cc1ccc(-c2ccc3nnc(SCC(N)=O)n3n2)cc1	n	7.0	n	n	n	n
Cc1ccc(-c2cnn(-c3cccc([N+](=O)[O-])c3)c2N)cc1	n	n	11.4	n	n	n

Screening data deposited in PubChem by The Scripps Research Institute Molecular Screening Center.
